Compound activity: PubChem, National Center for Advancing Translational Sciences (NCATS)
Only some compounds are listed: those with a hit (about 18% of all), similar ones and a draw of the others.
TDP1 block = TDP1 (human) enzyme inhibition; Q9NUW8; recombinant TDP1, AlphaScreen DNA substrate cleavage; AID 485290; actives 0.28% (n = 350,000); Potency, µM (titrated, usually from 130 µM), most hits filed as inhibitors; further: nearly all actives have a fitted effect of over 40% in size
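E. coli-derived human Tdp1, 1 nM final. Cpd preinc 15 min RT; substrate 15 nM final, 5 min RT; AS bead mix 10 ug/ml final, 10 min RT. Signal loss = tyrosine-FITC cleavage. No-enzyme wells = max signal.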
TDP1 cell CPT = growth inhibition of DT40 Tdp1-/-;hTDP1 cells with camptothecin (screen for TDP1 inhibitors) | chicken DT40 Tdp1-/-;hTDP1 cells + 20 nM CPT, ATP luminescence, 48 h | Potency, µM (top dose mostly 46.2 µM), actives largely listed as inhibitors | actives 12% (n = 420,000) | AID 686979; further: nearly all actives have a fitted effect of over 55% in size
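Cell growth measured by CellTiter-Glo luminescence after a minimum 48 h, 37 C compound exposure with 20 nM CPT in Tdp1-knockout DT40 cells stably expressing hTDP1, seeded 400/well; qHTS titration format.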
CtBP-E1A inh = CtBP/E1A binding inhibition | activity change, % (test concentration not listed) | AID 651724 | actives 0.49% (n = 340,000) | AlphaScreen GST-E1A/His-CtBP binding, 1536-well; stronger effect = lower value; in the data active means activity change below about -65%; inconclusive means mostly about -30% to -63%
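Steps: dispense buffer (Tris pH 8.0, NaCl 300 mM, TCEP 1 mM, BSA, Tween 20); add 5X protein mix (GST-E1A, His-CtBP, 125 nM each); pin 23 nL compound; 2 h at 37 °C, dark; add 5X beads (50 ug/mL); 1 h; read.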
TDP1 cell noCPT = qHTS for Inhibitors of human tyrosyl-DNA phosphodiesterase 1 (TDP1): qHTS in cells in absence of CPT; Potency, µM (series often up to 46.2 µM), usual class: inhibitors; actives 15% (n = 420,000); DT40 Tdp1-/- hTDP1 cells, no CPT, ATP luminescence, 48 h; further: nearly all actives have a fitted effect of over 55% in size
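DT40 Tdp1-/-;hTDP1 cells, no CPT (DMSO vehicle only), 400 cells/well; compounds pin-transferred; ≥48 hr, 37 °C; CellTiter-Glo 30 min RT dark, luminescence read.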
Six1-Eya2 inh = blocks human Six1 binding to Eya2 | actives 0.56% (n = 360,000) | activity change, % (test concentration not listed) | AID 651725 | AlphaScreen GST-Six1/His-Eya2 binding, biochemical; stronger effect = lower value; in the data active means activity change below about -65%; inconclusive means mostly about -30% to -63%
Target sequence (O00167 whole entry, looked up): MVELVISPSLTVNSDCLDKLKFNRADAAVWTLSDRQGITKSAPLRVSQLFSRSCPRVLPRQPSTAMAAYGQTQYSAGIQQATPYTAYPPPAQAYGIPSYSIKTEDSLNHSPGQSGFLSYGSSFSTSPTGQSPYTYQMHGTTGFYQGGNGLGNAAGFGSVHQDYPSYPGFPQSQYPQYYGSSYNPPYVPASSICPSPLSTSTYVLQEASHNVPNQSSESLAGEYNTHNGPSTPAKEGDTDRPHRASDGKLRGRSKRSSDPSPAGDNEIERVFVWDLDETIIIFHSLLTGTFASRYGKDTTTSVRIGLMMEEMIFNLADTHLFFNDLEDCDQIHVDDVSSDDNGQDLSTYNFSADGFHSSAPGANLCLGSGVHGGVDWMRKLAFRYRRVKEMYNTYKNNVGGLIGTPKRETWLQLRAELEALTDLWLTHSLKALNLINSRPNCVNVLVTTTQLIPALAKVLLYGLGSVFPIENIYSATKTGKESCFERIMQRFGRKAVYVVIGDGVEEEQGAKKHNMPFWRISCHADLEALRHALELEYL
Target sequence (Q15475 whole entry, looked up): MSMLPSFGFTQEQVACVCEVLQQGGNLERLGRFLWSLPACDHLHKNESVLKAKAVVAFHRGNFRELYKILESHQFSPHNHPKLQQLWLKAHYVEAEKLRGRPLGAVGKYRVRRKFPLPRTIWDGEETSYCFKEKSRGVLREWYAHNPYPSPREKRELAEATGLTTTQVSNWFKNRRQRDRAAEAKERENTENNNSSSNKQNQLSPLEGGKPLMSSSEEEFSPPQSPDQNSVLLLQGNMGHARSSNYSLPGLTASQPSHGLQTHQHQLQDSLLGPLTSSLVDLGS
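AlphaScreen luminescence read after one hour at 37 °C in darkness. Pin-transferred compounds met GST-Six1 and His-Eya2 protein (5X stock 250 nM/500 nM) plus glutathione donor and Ni-chelate acceptor beads (5X, 50 ug/mL).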
IL-1B inflam inh = blocks inflammasome-driven IL-1 beta release | THP-1 LPS/ATP IL-1B secretion, AlphaLISA, 16 h; stronger effect = lower value | activity change, % at 57.5 µM | actives 4.7% (n = 360,000) | AID 743279; in the data active means activity change below about -50%; inconclusive means mostly about -30% to -49%
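Secreted IL-1B measured by AlphaLISA bead assay after 16 h compound exposure of THP-1 cells; compounds (final up to 57.5 uM) added 1 h before LPS (250 ng/mL) and ATP (1.25 mM) stimulation; lower signal means less secretion.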
Hits are given with their value; - = inactive; ? = inconclusive; . = no result shown; [ ] = remark or other dose. Unless noted, the call rests on the fitted dose curve; in most records, active means well fitted curve in the direction sought with a large enough effect; inconclusive means small, poorly fitted or top-dose-only effect, or another doubt; inactive means no such curve, though single readings can be large; an effect the other way counts as inactive or inconclusive.

SMILES	TDP1 block	TDP1 cell CPT	CtBP-E1A inh	TDP1 cell noCPT	Six1-Eya2 inh	IL-1B inflam inh
CCOc1cc2c3c(c1)C1(OCCO1)C(=O)N3C(C)(C)CC2C (stereo not drawn)	-	?	-	?	-	-
COc1cc(OC)cc(C(=O)N[C@H](C(=O)OCc2cc(=O)oc3cc(C)ccc23)C(C)C)c1	-	?	-	?	-	-
COc1ccc(C(C(=O)Nc2ccc(F)cc2)N(C(=O)Cn2nnc3ccccc32)C2CC2)cc1 (stereo not drawn)	-	-	-	?	-	-72
COc1ccc(NC(=O)CN(C)C(=O)c2cn(-c3ccccc3)nc2-c2ccc(Cl)cc2)cc1	-	?	-	15µM	-	-60
CC1=CC2=NC(=O)/C(=C\c3cc(C)n(-c4cccc(Cl)c4)c3C)C(=N)N2O1	-	?	-	9.2µM	-	-
COc1cc2cc(CN(Cc3cccs3)C(=S)Nc3ccc(C)cc3)c(=O)[nH]c2cc1OC	-	25.9µM	-	16.4µM	-	-
CC(C)CCNC(=O)c1cn(CC(C)C)c(=O)c2c1c1ccccc1n2C	.	-	.	?	-	-
CCOc1ccc(NC(=O)c2cc([N+](=O)[O-])ccc2N2CCOCC2)cc1	-[0.505 µM]	?	-	?	-	-
CNC(=O)C(=O)Nc1ccc2c(c1)N(S(=O)(=O)c1cccs1)CCC2	.	?	-	?	-	-
CCC1CCCCN1C(=O)CSc1nnc(-c2ccc3c(c2)OCCO3)o1 (stereo not drawn)	-	-	-	-	-	-
COc1ccc(S(=O)(=O)N2CCN(c3nc(-c4cccs4)nc4ccccc34)CC2)cc1	-	?	.	?	.	.
CN(CCCNC(=O)C1CCC(=O)N1Cc1ccccc1Cl)c1ccccc1 (stereo not drawn)	-	-	-	?	-	-
O=C(NCCn1c(-c2ccncc2)nc2ccccc21)[C@H]1CCCN1c1nc(CN2CCCCC2)cs1	.	-	-	-	-	-
Cc1c(C(=O)NC2CCCc3ccccc32)oc2ccc(S(=O)(=O)N3CCOCC3)cc12 (stereo not drawn)	-	?	-	?	-	-
O=C(c1ccccc1)N1CCN(C2c3cccc4cccc(c34)C2NS(=O)(=O)c2ccccc2)CC1 (stereo not drawn)	-	?	-	?	-	-
Cc1ccccc1C(=O)N1CCc2cc(-c3nc(NC(=O)Cc4ccc5c(c4)OCO5)sc3C)ccc21	-	7.3µM	-	6.5µM	-	?
COc1ccc(CC(N)c2csc(NC(=O)C(c3ccccc3)c3ccccc3)n2)cc1 (stereo not drawn)	.	18µM	-	6.5µM	-	-52
O=[N+]([O-])c1cncc([N+](=O)[O-])c1Nc1ccccc1Cl	-	18.4µM	-	23.1µM	-	-
COc1cccc(C(=O)NC(=NCCc2c[nH]c3ccc(OC)cc23)Nc2nc(C)cc(C)n2)c1	-	.	.	.	.	.
CN1CCN(c2cc(-c3ccccc3C(F)(F)F)ncn2)CC1	-	-	.	-	.	.
COc1ccc(C2/C=C\CN(C(=O)OCC3c4ccccc4-c4ccccc43)CC(=O)N2Cc2cccc(F)c2)cc1 (stereo not drawn)	-	?	-	23µM	-	-
Cc1ccc(NC(=O)COc2ccc(-c3nnco3)cc2)cc1S(=O)(=O)N1CCOCC1	-	?	-	13µM	-	-
CCC1CCCCN1CCCNC(=O)c1cc2c(=O)n(CC)c3ccccc3c2s1 (stereo not drawn)	-	?	.	?	.	.
O=C(N/N=C/c1ccc(Cl)cc1)Nc1ccccc1	-	?	-	8.2µM	-	-
O=C(Nc1ccc2oc(-c3cccnc3)nc2c1)c1cc2ccccc2o1	-	?	-	-	-	-
Cc1cc(Cl)ccc1OCC(=O)Nc1nc(-c2cccs2)cs1	-	-	-	-	-	-
CCN(CC)C(=O)c1ccc(-c2nnc(Nc3ccc(C(=O)NC)cc3)c3ccccc23)cc1	.	15µM	.	?	-	-
Cc1ccc(NC(=O)c2cc(=O)c3ccccc3o2)cc1S(=O)(=O)N1CCCCC1	-	?	-	20.6µM	?	?
COC(=O)C1=C(C)NC(=O)/C1=C\c1cc(C)n(-c2ccccc2F)c1C	.	-	-	?	-	-114
